Screens: PubChem BioAssay, National Center for Advancing Translational Sciences (NCATS)
SW480 rereplic – DNA re-replication induction in SW480 cells. 340,000 compounds, 1.8% hits. SW480 DNA re-replication, Hoechst DNA content imaging, 48 h. Potency, µM (series often up to 46.1 µM), inactives show top-dose re-replication activation, usual class: activators. AID 624297; further: potency means the concentration at half of the fitted maximal effect; % of control where 0% means no effect; nearly all actives have a fitted effect of over 55% in size
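Image-based DNA-content assay: after two days of treatment, nuclei were labelled with the DNA dye Hoechst and imaged, and hits were compounds raising the count of nuclei showing high fluorescence intensity.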
KB-3-1 cytotox – kills parental KB-3-1 adenocarcinoma cells; KB-3-1 viability, CellTiter-Glo ATP luminescence, 72 h; AID 1347075; 400,000 compounds, 1.4% hits; Potency, µM (titrated, usually from 46.1 µM), usual class: cytotoxic; further: potency means the concentration at half of the fitted maximal effect; on the % scale 0 is the no-effect control and ±100 the full control effect; nearly all actives have a fitted effect of over 60% in size
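Viability of parental KB-3-1 cells, measured by CellTiter-Glo luminescence, followed a 72 h incubation at 37 °C with pinned compounds in phenol-red-free DMEM containing 10% FBS.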
D3 antag – antagonists of human D3 dopamine receptor; P35462; D3R cells, DiscoveRx beta-arrestin luminescence, antagonist mode; active compounds read low; max response, negative = inhibition, %; 360,000 compounds, 2.5% hits; AID 652054; in the data active means max response below about -50%; inconclusive means no clear call, values can overlap the other calls; further: on the % scale 0 is the no-effect control and ±100 the full control effect
Target sequence (P35462 whole entry, looked up): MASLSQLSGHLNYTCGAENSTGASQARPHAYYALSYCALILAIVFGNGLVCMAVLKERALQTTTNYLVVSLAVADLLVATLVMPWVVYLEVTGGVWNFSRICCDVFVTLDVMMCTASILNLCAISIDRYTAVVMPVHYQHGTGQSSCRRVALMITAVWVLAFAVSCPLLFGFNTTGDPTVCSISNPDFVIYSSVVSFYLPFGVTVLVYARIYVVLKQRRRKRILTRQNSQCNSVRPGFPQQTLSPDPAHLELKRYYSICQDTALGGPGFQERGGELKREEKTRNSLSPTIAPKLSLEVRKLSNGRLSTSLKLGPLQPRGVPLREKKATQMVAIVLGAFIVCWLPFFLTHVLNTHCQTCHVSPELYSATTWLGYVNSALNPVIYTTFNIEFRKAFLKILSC
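Cells expressing the human receptor were seeded at 1500 cells/well, incubated overnight at 37 degrees C in 5% CO2, then exposed to library compounds with dopamine controls for 90 minutes at 37 degrees C before luminescent detection.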
D3 ag – agonists of human D3 dopamine receptor. P35462. D3R DiscoveRx beta-arrestin cells, luminescence, 90 min. max activation, %. 410,000 compounds, 0.58% hits; in the data active means max activation above about 30%; further: 0% is about no effect
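Cells at 1500/well, incubated overnight, then treated with pinned compounds (dopamine as control) for 90 min at 37 degrees C. DiscoveRx reagent added for 30 - 60 minutes at room temperature; luminescence read.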
MCF10A rerep – inducers of DNA re-replication in MCF 10A breast cells; MCF 10A DNA re-replication, Hoechst nuclear intensity, 48 h; 350,000 compounds, 2.9% hits; Potency, µM (top dose mostly 46.1 µM), for the others: top-dose activity, positive = re-replication, usual class: activators; further: potency means the concentration at half of the fitted maximal effect; % of control where 0% means no effect; nearly all actives have a fitted effect of over 50% in size
KB-V1 MDR tox – kills drug-selected multidrug resistant KB-V1 cells | KB-V1 MDR cells viability, CellTiter-Glo, 72 h | Potency, µM (top dose mostly 46.1 µM), usual class: cytotoxic | 400,000 compounds, 3.4% hits | AID 1347076; further: potency means the concentration at half of the fitted maximal effect; on the % scale 0 is the no-effect control and ±100 the full control effect; nearly all actives have a fitted effect of over 60% in size
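Cells of the MDR subline KB-V1 are plated, dosed with compound at multiple concentrations, and incubated 72 h at 37 degrees C; CellTiter-Glo is then added and luminescence read after 10 min.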
* = called active by the depositor; i = inactive; ? = inconclusive; · = no result shown; [ ] = dose if it differs, or a comment. This is a sample that favours compounds with a hit; in the whole collection about 8.9% have one here. Unless noted, the call rests on the fitted dose curve; in most records, active means well fitted curve in the direction sought with a large enough effect; inconclusive means small, poorly fitted or top-dose-only effect, or another doubt; inactive means no such curve, though single readings can be large; an effect the other way counts as inactive or inconclusive.

SMILES	SW480 rereplic	KB-3-1 cytotox	D3 antag	D3 ag	MCF10A rerep	KB-V1 MDR tox
S=c1nc(-c2cc(Cl)cc(Cl)c2)[nH][nH]1	-2%	i	?	-5	-18%	i
Cc1nn(CC(=O)Nc2ccc3c(c2)OCO3)c(C)c1Cl	0%	i	-14	-3	0%	i
COc1cc(Br)c(C(C)NC(=O)c2ccccc2)cc1OC (stereo unspecified)	-3%	i	-17	40*	0%	i
O=C(C=Cc1ccccc1)c1ccc([N+](=O)[O-])cc1	16µM*	i	-29	-9	160%	i
CCCN1CCc2c(sc(NC(=O)c3ccc(S(=O)(=O)N4CCN(C(=O)OCC)CC4)cc3)c2C(N)=O)C1	21µM*	i	?	-1	?	i
CCOn1c(-n2nc(C)cc2C)nc2ccccc2c1=O	-3%	i	18	3	6%	i
Cc1ccccc1NC(=O)c1cccc2c(=O)c3c([nH]c12)CCCC3	·	i	·	3	·	i
Cc1ccc(-c2cc(-c3ccc(F)cc3)nc(N)c2C#N)o1	12µM*	i	0	3	3.7µM*	i
CCn1c(SCC(=O)c2c[nH]c3ccccc23)nnc1-c1cccs1	15µM*	16µM*	27	-3	?	?
C[C@H](NC(=O)OC(C)(C)C)[C@@H](O)c1ccco1	·	i	·	·	·	i
CCOc1ccccc1NC(=O)Cn1c(=O)n(Cc2ccc(OC)cc2)c(=O)c2oc3ccccc3c21	·	·	·	-4	·	·
Cc1cc(N2CCOCC2)n2nc(-c3cccc(F)c3)cc2n1	4%	i	10	-21	?	?
CCC(=O)c1ccc2c(c1)OCCO2	4%	i	6	-6	-4%	i
COc1ccc(C(C)=O)cc1CSc1nnc(Nc2ccccc2)s1	1%	?	12	1	5%	8.2µM*
CCOC(=O)c1ccc(N2C(=O)c3n[nH]c(-c4ccco4)c3C2c2cccc([N+](=O)[O-])c2)cc1 (stereo unspecified)	16%	?	?	-20	?	18µM*
CN1C(=O)c2ccccc2Sc2ccc(NC(=O)COc3ccc(F)cc3)cc21	·	?	·	-3	·	?
CC(CCc1ccc(O)cc1)NCCc1ccc(O)c(O)c1 (stereo unspecified)	?	?	8	108*	-64%	i
Cc1ccccc1S(=O)(=O)Cc1ccc(C(=O)N2CCN(c3cccc(Cl)c3)CC2)o1	·	4.1µM*	·	0	·	4.6µM*
O=C(Nc1cccc2nsnc12)c1ccc(-c2cccc(Cl)c2)o1	3%[9.22 µM]	i	7	-1	5.8µM*	i
Cc1csc(NC(=O)CCc2ccc(S(=O)(=O)N3CCOCC3)cc2)n1	21%	i	-13	-11	?	23µM*
NC(=NCCc1ccc(Cl)cc1)NS(=O)(=O)c1ccccc1	12%	i	11	16	0%	i
COCCNC(=S)Nc1cc(OC)c(OC)cc1C#N	-4%	i	-51*	-3	3%	i
Cc1c2cnn(-c3ccccc3)c(=O)c2c(C)n1CC(=O)NCc1ccccc1Br	·	·	·	5	·	·
COc1ccc(Nc2nc(N3CCCC3)nc(N3CCCC3)n2)c(OC)c1	-2%	i	44	146*	27%	?
COc1ccc(CN2CCN(C(=O)c3cccc4ccccc34)CC2)cc1OC	6.5µM*	i	-10	-5	0.65µM*	i
SMILES	SW480 rereplic	KB-3-1 cytotox	D3 antag	D3 ag	MCF10A rerep	KB-V1 MDR tox
COC(=O)c1cc(-c2ccc(C)o2)nc2ccccc12	16µM*	i	-6	-3	23µM*	?
Nc1ncnc2c1ncn2[C@@H]1O[C@H](CNC(=O)[C@H](N)Cc2cscn2)[C@@H](O)[C@H]1O	?	i	-84*	-2	-4%	i
CCOC(=O)c1c(C)[nH]c(C)c1S(=O)(=O)NCC(=O)N1CCN(c2cc(Cl)ccc2C)CC1	·	i	·	-11	·	i
Cc1nc2nc(NCc3cccc(Cl)c3)[nH]n2c(=O)c1Cc1ccccc1	·	i	·	-6	·	?
CC(C(=O)Nc1sc2c(c1C(=O)NCc1ccco1)CCCC2)N1C(=O)c2ccccc2C1=O (stereo unspecified)	20%	i	-65*	-2	13%	i
COc1ccc(C(C)=O)cc1CSc1nc2ccccc2c(=O)n1-c1cccc(C)c1	?	i	-7	8	?	i
O=c1c2ccccc2n(Cc2ccccc2F)c(=O)n1-c1cccc(F)c1	·	i	·	-6	·	i
O=C(Nc1cccc2ccccc12)c1ccc2sc([C@@H]3O[C@H](CO)[C@H](O)[C@H](O)[C@H]3O)nc2c1	·	i	-10	1	·	i
CCOC(=O)c1c(C)c(-c2ccccc2)n(CC(=O)Nc2cccc(C)c2C)c1C	·	i	·	0	·	i
COc1ccc(C)cc1Nc1n[n+](-c2ccccc2)c(-c2c(Cl)cccc2Cl)s1	?	?	-87*	-52	?	?
Cc1cccc(CNC(=O)c2cccc(NC(=O)N3CCSc4ncccc43)c2)c1	·	i	·	1	·	i
Cc1sc2ncnc(N3CCC(C(=O)NNC(=O)COc4ccccc4F)CC3)c2c1C	1%	i	10	34*	?	i
CN(Cc1c(F)cccc1Cl)c1nnnn1-c1ccccc1	-3%	i	13	2	6%	21µM*
Fc1ccc(C2=CSC3=NCCN23)cc1	4%	i	-2	-1	-3%	i
O=[N+]([O-])c1ccccc1-c1ccc(C(=S)N2CCCC2)o1	8.2µM*	i	?	-21	-22%	i
Nc1ccc2oc3ncccc3c(=O)c2c1	-7%	i	-98*	1	6%	i
CCn1cc(CN2CCCC(C(=O)Nc3cccc(-c4cc5ccccc5[nH]4)c3)C2)c(C)n1 (stereo unspecified)	?	i	-21	-10	?	i
CC(=O)Nc1ccc(S(=O)(=O)Nc2cccc3cccnc23)cc1	-4%	i	-18	-1	0%	?
COC(=O)c1ccc(NC(=O)CN2CCCN(Cc3ccc(Cl)cc3)S2(=O)=O)cc1	·	i	·	-3	·	i
CCOC(=O)c1c(C)n(-c2ccccc2)c2ccc(OC(=O)c3ccc(OCC)c(OCC)c3)cc12	·	i	·	-16	·	?
Cc1cccc(OCCC(=O)NCC(c2ccccc2)N(C)C)c1 (stereo unspecified)	-6%	i	-60*	-5	7%	?
Cc1ccc(NC(=O)C2CCCN(S(=O)(=O)c3cn(C(C)C)cn3)C2)c(C)c1 (stereo unspecified)	·	i	·	-16	·	i
Cc1ccc(C23CC4CC(CC(NC(=O)NCCN(C)C)(C4)C2)C3)cc1	?	i	?	3	?	i
